Bioassay records as filed in PubChem BioAssay.
ULK1 primary: ULK1 kinase inhibitors, primary screen, biochemical, AlphaScreen; inhibition, % at 5.96 µM; AlphaScreen Atg13 phosphorylation by ULK1, luminescence; 30,000 tested, 1.9% active; AID 1259251, 2017; Serine/threonine-protein kinase ULK1 (Homo sapiens), O75385; in the data active means inhibition above about 43%;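 further: 0% = median of compound wells and 100% = no enzyme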
Target sequence (O75385 whole entry, looked up): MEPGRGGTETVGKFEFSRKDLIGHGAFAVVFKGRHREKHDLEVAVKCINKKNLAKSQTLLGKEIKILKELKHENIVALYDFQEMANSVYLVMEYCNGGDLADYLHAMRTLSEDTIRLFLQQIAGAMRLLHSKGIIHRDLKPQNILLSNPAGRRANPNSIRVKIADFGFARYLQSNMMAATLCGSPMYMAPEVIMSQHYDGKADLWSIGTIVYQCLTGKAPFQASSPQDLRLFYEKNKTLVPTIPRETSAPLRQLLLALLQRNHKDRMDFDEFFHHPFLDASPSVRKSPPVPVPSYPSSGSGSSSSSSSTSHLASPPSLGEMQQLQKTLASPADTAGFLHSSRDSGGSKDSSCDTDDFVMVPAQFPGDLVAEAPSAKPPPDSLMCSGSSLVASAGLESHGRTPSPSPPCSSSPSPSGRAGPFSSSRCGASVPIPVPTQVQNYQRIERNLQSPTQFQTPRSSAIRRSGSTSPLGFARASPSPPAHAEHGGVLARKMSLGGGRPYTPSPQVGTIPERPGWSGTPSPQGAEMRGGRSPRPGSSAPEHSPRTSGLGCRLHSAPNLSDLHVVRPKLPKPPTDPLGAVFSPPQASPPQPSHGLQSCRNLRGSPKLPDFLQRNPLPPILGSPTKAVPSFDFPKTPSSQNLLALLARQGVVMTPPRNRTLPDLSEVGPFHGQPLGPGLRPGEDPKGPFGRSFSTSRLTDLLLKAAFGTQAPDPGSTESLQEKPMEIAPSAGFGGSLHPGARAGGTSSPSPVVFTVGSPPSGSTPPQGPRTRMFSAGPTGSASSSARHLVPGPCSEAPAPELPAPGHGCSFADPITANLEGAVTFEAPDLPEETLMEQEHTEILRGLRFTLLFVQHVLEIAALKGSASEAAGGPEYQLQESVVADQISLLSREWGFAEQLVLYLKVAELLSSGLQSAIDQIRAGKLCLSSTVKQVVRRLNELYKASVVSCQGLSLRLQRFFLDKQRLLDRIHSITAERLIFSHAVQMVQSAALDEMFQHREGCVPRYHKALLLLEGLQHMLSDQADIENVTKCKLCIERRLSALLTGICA
ASK1 inh: ASK1 kinase inhibitors, primary screen, biochemical, AlphaScreen. AlphaScreen MKK6 phosphorylation by ASK1, luminescence. inhibition, % at 7.44 µM. 22,000 tested, 0.99% active. AID 1159602, 2016; in the data active means inhibition above about 35%;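 further: 0% = median of compound wells and 100% = no enzyme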
* marks the source's active call; other numbers are inactive results; . = not tested or not shown; ! = not active in a repeat. Rows were chosen to be rich in hits. Some 2.5% of all compounds tested hit in one or more screens of this group.

SMILES | ULK1 primary | ASK1 inh
CCOC(=O)C(=O)N1CCc2nc3ccccn3c(=O)c2C1 | 7 | .
N[C@H]1CCC[C@@H](C(=O)Nc2ccc3cnccc3c2)C1 | 66* | 6
FC(F)(F)c1cccc(CNc2ccnc(Nc3ccc(N4CCOCC4)cc3)n2)c1 | -3 | 36*!
CNC(=O)c1ccccc1Nc1cc(Nc2cccnc2)ncc1C(F)(F)F | 61* | -1
c1cc(Nc2nc(NC3CC3)c3ncn(C4CCCCC4)c3n2)ncn1 | 44* | -40
CN(C)c1cccc(Nc2ccc(N3CCC(C(N)=O)CC3)nn2)c1 | 5 | -4
CN(C)CCCOc1cc(-c2cn[nH]c2)c(F)cc1NC(=O)C(N)c1ccc(Cl)cc1 (configuration not stated) | 20 | 10
Cc1c[nH]c(=O)c2cccc(S(=O)(=O)N3CCCNC[C@@H]3C)c12 | 47* | 0
COc1ccc(-c2cncc3ccc(C(=O)NCc4ccccc4)nc23)cc1 | 26 | .
COc1cnc(Nc2ccc(N3CCOCC3)cc2)nc1-c1ccc(S(C)(=O)=O)cc1 | 46* | 16
Cc1cc(NC2CC2)nc(Nc2ccc(N3CCOCC3)cc2)n1 | 5 | 7
Cc1cnc(NCCCN2CCCC2=O)nc1Nc1ccc(N2CCOCC2)cc1 | 46* | 4
CNC(=O)c1ccccc1Nc1cc(Nc2ccccn2)ncc1C(F)(F)F | 89* | -1
COc1ccc(CCNC(=O)c2ccc3nc(Nc4nc5ccccc5n4C)sc3c2)cc1 | 11 | -26
Cc1ccc(-c2ncn(-c3ccc(Nc4ncc(F)c(-c5cnn(C)c5)n4)cc3)n2)cn1 | -1 | 18
Cc1cnc(NCCCN2CCCC2=O)nc1Nc1ccc(Oc2ccccc2)cc1 | 49* | 11
COc1cc(N2CCOCC2)ccc1Nc1cc(Nc2ccccc2C(=O)N(C)C)c(C(F)(F)F)cn1 | 74* | 7
CCN(CC)C(=O)C1CCCN(c2nc(Nc3ccc(N4CCOCC4)cc3)c3cc(OC)c(OC)cc3n2)C1 (configuration not stated) | 3 | -7
Cc1ncn(-c2ccc(Nc3ncc4cccc(-c5ccc(N6CCOCC6)nc5)c4n3)cc2)n1 | 24 | 5
Cc1nc(C)n(-c2ccc(Nc3nc(-c4cnn(C)c4)cc(N4CCOCC4)n3)cc2)n1 | 1 | 5
COc1ccc(Nc2ncc(-c3ccccc3)cn2)cc1 | 4 | .
CCCNc1nc(Nc2ccc3ncccc3c2)nc2nc[nH]c12 | 49* | -27
CC(C)C[C@H](O)C(=O)N1CCC(Nc2ccc3[nH]ncc3c2)CC1 | 53* | -38
CCN(CC)c1nc(Nc2ccccc2)nc(N2CCN(Cc3ccc4c(c3)OCO4)CC2)n1 | -7 | 13
O=C1CCCN1CCn1cnc2c(Nc3ccc(N4CCOCC4)cc3)nc(Nc3ncccn3)nc21 | 15 | 12
SMILES | ULK1 primary | ASK1 inh
CNC(=O)c1ccccc1Nc1cc(Nc2ccc(N3CCOCC3)cc2)ncc1C(N)=O | 85* | -12
CC(=O)Nc1ccc(Nc2cc(C)nc(Nc3ccncn3)n2)cc1 | 8 | -10
O=C(NCCc1ccc(O)cc1)c1csc(Nc2ccncc2)n1 | -2 | 7
COc1ccc(N2CCOCC2)cc1Nc1cc(Nc2ccccn2)c(C(F)(F)F)cn1 | 17 | 20
O=C(CN1CCC2(CC1)NC(=O)N(Cc1ccc(Cl)cc1)C2=O)N1CCOCC1 | -3 | .
CC(=O)c1cccc(-c2ccc(C(=O)NCCc3ccc(O)cc3)s2)c1 | -17 | -10
O=C(C1CCC(Nc2nccc(-c3ccc4nc(C5CC5)[nH]c(=O)c4c3)n2)CC1)N1CCCC1 (configuration not stated) | 23 | -6
CC(=O)Nc1ccc(Nc2cc(C)nc(Nc3ccc(C(F)(F)F)cc3)n2)cc1 | -34 | 28
c1ccc(Nc2ccnc(N3CCc4ccccc4C3)n2)cc1 | -14 | 1
c1nc2nc(Nc3ccc(N4CCOCC4)cc3)nc(NCCN3CCOCC3)c2[nH]1 | 17 | 0
COc1cc(Nc2cc(Nc3ccncc3)ncn2)cc(OC)c1OC | 62* | 17
COc1cc2c(cnn2-c2cccc(C(=O)NCCN3CCOCC3)c2)cc1Nc1ccccc1 | -18 | -3
Cc1nn(C)c(C)c1-c1nccc(NCCOc2ccccc2)n1 | 2 | -9
c1cc(N2CCOCC2)ccc1Nc1nc(Nc2ccc(N3CCOCC3)cc2)c2ncn(C3CCCCC3)c2n1 | 53* | -12
c1cc(Nc2ccc(N3CCOCC3)cc2)cc(Nc2ccc(N3CCOCC3)cc2)n1 | 6 | 29
CC(=O)Nc1ccc(O)cc1 | -2 | .
COc1cc(Nc2ccnc(-c3ccc(N4CCOCC4)nc3)n2)cc(OC)c1OC | 74* | 8
c1ccc(CCNc2cc(-c3ccccn3)nc(-c3cccnc3)n2)cc1 | -13 | .
N#Cc1cc(-c2ccnc(Nc3ccc(-n4cnc(N5CCC(O)CC5)n4)cc3)n2)ccc1N1CCC(O)CC1 | 72* | -9
COc1cc2nc(NCCCN3CCCC3=O)nc(NCc3cccc(C(F)(F)F)c3)c2cc1OC | -24 | 1
O=C1CCCN1CCn1cnc2c(NCc3cccc(C(F)(F)F)c3)nc(Nc3ccc4ncccc4c3)nc21 | -39 | -11
Cc1ccc(-c2ncn(-c3ccc(Nc4ncc5ccc(-c6cnn(C)c6)cc5n4)cc3)n2)cn1 | 1 | 17
COc1ccc2c(c1)CC(C(=O)Nc1ccc(-c3cn[nH]c3)cc1OCCO)CO2 (configuration not stated) | 6 | 17
CC(=O)Nc1ccc(NC(=O)c2cccc(Nc3ccc(N4CCOCC4)cc3)n2)cc1 | 42 | -10
O=C(O)Cc1ccc(Nc2nccc(-c3ccccc3)n2)cc1 | 3 | 16
SMILES | ULK1 primary | ASK1 inh
CC(=O)Nc1ccc(Nc2cc(NC3CCN(Cc4ccccc4)CC3)nc(N)n2)cc1 | 7 | 16
c1ccc2c(c1)OCC(CN1CCC(c3nc(-c4ccncc4)no3)C1)O2 (configuration not stated) | -16 | 11
N#Cc1cc(-c2ccnc(Nc3ccc(N)cc3)n2)ccc1N1CCC(O)CC1 | 85* | 8
O=C(NCCOc1ccccc1)c1cccc(Nc2cccnc2)n1 | -13 | -14
COc1nc(NCCN(C(C)C)C(C)C)nc(-c2ccc(C(N)=O)cc2)n1 | -2 | -18
NC(=O)c1ccc(-c2nc(Nc3ccc(N4CCOCC4)cc3)c3ncn(C4CCCCC4)c3n2)cc1 | 44* | 0
CNC(=O)c1ccccc1Nc1cc(Nc2ccc(N3CCOCC3)cc2)ncc1C(F)(F)F | 90* | 1
COc1ccc(CCNc2cc(N3CCN(Cc4ccc5c(c4)OCO5)CC3)nc(N)n2)cc1 | -13 | 11
Cn1nccc1Nc1ncc(C(=O)NCCOc2ccccc2)s1 | -22 | 6
CC[C@@H](C(=O)[C@@H](C)[C@@H](O)[C@H](C)[C@@H]1O[C@@H]([C@@H](CC)C(=O)O)CC[C@@H]1C)[C@H]1O[C@]2(C=C[C@@H](O)[C@]3(CC[C@@](C)([C@H]4CC[C@](O)(CC)[C@H](C)O4)O3)O2)[C@H](C)C[C@@H]1C | -4 | .
Cc1ncn(-c2ccc(Nc3ncc4cccc(-c5ccnn5C)c4n3)cc2)n1 | 52* | -26
Cc1cc(N(C)C)nc(Nc2ccc(NS(=O)(=O)c3ccccc3)cc2)n1 | -11 | .
COc1ccc(-c2nccc(NCc3cccc(C(F)(F)F)c3)n2)cc1 | -38 | -24
CC(=O)Nc1ccc(NC(=O)c2cccc(N3CCOCC3)n2)cc1 | -17 | 0
CC(C)(O)c1ccccc1CC[C@@H](SCC1(CC(=O)O)CC1)c1cccc(/C=C/c2ccc3ccc(Cl)cc3n2)c1 | 43* | .
COc1cc2nc(Nc3cccc(N(C)C)c3)nc(NC3CC3)c2cc1OC | 7 | 49*
